The supplement of paper PMC9801561
± gives the standard deviation of the averaged measurements.

test system: Escherichia coli Nissle 1917; assay: area under OmniLog respiration curve over 48 h (OmniLog units x h); higher = more growth / nutrient utilisation; extreme values may be limits of the assay; conditions: nutrient role: sole nitrogen source (pyruvate carbon); incubation: 48 h, 37 °C

Q: For `NC(=O)[C@H]1O[C@@H](O)[C@H](O)[C@@H](O)[C@@H]1O` [Glucuronamide], which “area under OmniLog respiration curve” value is on record?
A: 2520 ± 1200

Q: For `N[C@@H](Cc1c[nH]cn1)C(=O)O` [L-Histidine], which “area under OmniLog respiration curve” value is on record?
A: 4.72

Q: `NCCC[C@H](N)C(=O)O` [L-Ornithine] was tested. Which “area under OmniLog respiration curve” value did it give?
A: 2670 ± 1300

Q: Which “area under OmniLog respiration curve” value does the source give for `CC(C)C[C@H](N)C(=O)O` [L-Leucine] here?
A: 804 ± 870

Q: For `NCCCCN` [Putrescine], which “area under OmniLog respiration curve” value is on record?
A: 31.6 ± 46

Q: `N=C(N)NCCC[C@H](N)C(=O)O` [L-Arginine] was tested. Which “area under OmniLog respiration curve” value did it give?
A: 7500 ± 1400

Q: How did the “area under OmniLog respiration curve” value turn out when `NC(=O)CC[C@H](N)C(=O)O` [L-Glutamine] was run?
A: 8560 ± 1200

Q: For `NCCCC[C@H](N)C(=O)O` [L-Lysine], which “area under OmniLog respiration curve” value is on record?
A: 301 ± 240

Q: With `N[C@@H](CO)C(=O)O` [L-Serine] as the molecule, how does the “area under OmniLog respiration curve” value read?
A: 7360 ± 1300

Q: With `N[C@H](CO)C(=O)O` [D-Serine] as the molecule, how does the “area under OmniLog respiration curve” value read?
A: 7130 ± 1200

Q: With `C[C@H](N)C(=O)O` [L-Alanine] as the molecule, how does the “area under OmniLog respiration curve” value read?
A: 7330 ± 1200

Q: How did the “area under OmniLog respiration curve” value turn out when `NC(=O)C[C@H](N)C(=O)O` [L-Asparagine] was run?
A: 8770 ± 1400

Q: How did the “area under OmniLog respiration curve” value turn out when `O=c1[nH]cnc2c1ncn2[C@@H]1O[C@H](CO)[C@@H](O)[C@H]1O` [Inosine] was run?
A: 24.8 ± 35

Q: How did the “area under OmniLog respiration curve” value turn out when `N[C@H](CC(=O)O)C(=O)O` [D-Aspartic acid] was run?
A: 4.72

Q: For `N[C@H]1C(O)O[C@H](CO)[C@@H](O)[C@@H]1O` (stereo partly drawn) [D-Glucosamine], which “area under OmniLog respiration curve” value is on record?
A: 2180 ± 1100

Q: With `CSCC[C@H](NC(=O)CN)C(=O)O` as the molecule, how does the “area under OmniLog respiration curve” value read?
A: 5710 ± 1300

Q: With `Cc1cn([C@H]2C[C@H](O)[C@@H](CO)O2)c(=O)[nH]c1=O` [Thymidine] as the molecule, how does the “area under OmniLog respiration curve” value read?
A: 4.72

Q: `N[C@@H](CCC(=O)O)C(=O)O` [L-Glutamic acid] was tested. Which “area under OmniLog respiration curve” value did it give?
A: 7860 ± 1300

Q: For `O=c1ccn([C@@H]2O[C@H](CO)[C@@H](O)[C@H]2O)c(=O)[nH]1` [Uridine], which “area under OmniLog respiration curve” value is on record?
A: 8.86 ± 7.2
